From PubChem BioAssay (NCI)
About 83,000 compounds went through this panel and 20% of them were active in at least one assay; those are over-represented in the sample as a whole.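 A percent growth of 40 corresponds to 60% growth inhibition; 0 means no net growth; -100 means all cells died. Active threshold: below 10.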 Values without a mark were called inactive. Active and inactive are the calls of the source.

test system: HL-60(TB) leukemia; test: NCI-60 one-dose screen, 48 h (100 = growth as untreated, 0 = no growth, -100 = all killed); settings: 10 µM unless noted

Row | Structure (SMILES) | growth
1 | CSc1ccc(NC(=O)c2ccc3nn(/C(C#N)=C/c4ccccn4)nc3c2)cc1 | -18.9% (active)
2 | O=C(N/N=C/c1ccc(Cl)o1)c1[nH]c2ccc(Br)cc2c1-c1ccccc1 | -42.4% (active)
3 | CC(C)CSc1nc(NCCc2c[nH]c3ccccc23)c(C#N)c(-c2ccc(Cl)cc2)n1 | 47.5%
4 | O=C(COc1ccc2c(c1)CCCC(=O)N2)NCc1ccccc1 | 70.4%
5 | COc1ccc(CN2[C@H](C(=O)NCCCCCCC(=O)NO)Cc3c([nH]c4ccccc34)[C@H]2C2CC2)cc1 | 3.44% (active)
6 | C#CCOc1ccc(/C=N/Nc2nc(-c3ccc(F)cc3)cs2)cc1OC | 25.2%
7 | [2H]C([2H])([2H])Oc1ccc2ncc(C#Cc3cncc(C(=O)Nc4ccc(CN5CCN(C)CC5)c(C(F)(F)F)c4)c3)n2n1 | -60.4% (active)
8 | COc1cc(CNC(=O)C[C@H](C)CCC=C(C)C)ccc1OCc1cn(-c2ccc(Cl)cc2Cl)nn1 | 95.5%
9 | CC(=O)c1cc(C(=O)c2ccc3c(c2)NC(=O)CO3)n2ccc3ccccc3c12 | 94.7%
10 | COc1cc2oc(-c3cccc(NC(=O)[C@H](Cc4ccccc4)NC(=O)OC(C)(C)C)c3)cc(=O)c2c(OC)c1OC | 22.9%
11 | C#CCOc1cc(N(CC)CC)ccc1C(C(=O)NC(C)(C)C)N(C(=O)C1CCc2cc(F)ccc2O1)c1ccccc1Br (configuration not stated) | 21.7%
12 | CCC(C)(C)c1ccc(OCCCCN2CCN(c3ccncc3)CC2)cc1 | -57.7% (active)
13 | COc1cc(NC(=O)CSc2nnc(-c3ccc(-c4nc5ccc(Cl)cc5[nH]4)cc3)o2)cc(OC)c1OC | 8.77% (active)
14 | COc1cc(/C=C/C(=O)c2cc(OC)c(OC)c(OC)c2)ccc1Oc1nc(Nc2ccc(F)cc2)nc(N(C)C)n1 | -7.15% (active)
15 | O=C(NNC(=O)c1ccc(OCc2nc3ccc(Cl)cc3[nH]2)cc1)Nc1ccc(Cl)c(C(F)(F)F)c1 | 74.8%
16 | CCCn1c(=O)c2[nH]c(-c3ccc(OCc4nc5ccc(F)cc5[nH]4)cc3)nc2n(CCC)c1=O | 38.2%
17 | N#Cc1cnn(C(=O)c2ccccc2Br)c1NC(=O)c1ccc(Br)cc1Cl | 107%
18 | Fc1cccc(CNc2nc(SCCN3CCOCC3)nc3c2cnn3CC(Cl)c2ccc(Br)cc2)c1 (configuration not stated) | -23.6% (active)
19 | O=C(COc1ccc(NC(=O)Nc2ccc(Cl)c(Cl)c2)cc1)N=Nc1c(O)[nH]c2ccccc12 | 40.1%
20 | Nc1nc(Nc2ccc(Cl)cc2)nn1Cc1cccc(Br)c1 | 34.5%
21 | CCN1C(=O)/C(=N\N=C(/C)c2ccc3c(c2)Nc2ccccc2S3)c2cc(Cl)ccc21 | 75.2%
22 | O=C1NC(=NC2CCCCCC2)N/C1=C\c1ccc2ncoc2c1 | 30.1%
23 | CCc1ccc(SC2c3cc(OC)ccc3Oc3nc(N)c(C#N)c(N)c32)cc1 (configuration not stated) | -77.8% (active)
24 | FC(F)(F)c1cc2c(Cl)ncnc2n1CCN1CCCCC1 | -13.5% (active)
25 | COc1cccc(NC(=O)c2ccc(NC(=O)CCl)s2)c1 | -28.2% (active)
26 | C/C(=N\Nc1ccc(C(=O)O)cc1)c1cnn(-c2cc(=O)[nH]c3ccc(C)cc23)c1C | 101%
27 | COC(=O)C[C@](O)(CCCC(C)(C)O)C(=O)O[C@H]1C(OC)=C[C@@]23CCC(=O)N2CCc2cc4c(cc2[C@@H]13)OCO4 | 97.4%
